# PubChem BioAssay AID1117361 (Southern Research Institute, 2015)
# Among all 3,600 compounds or so, about 900 (25%) were called active. How the calls were made is not given here. A selection follows. Entries with a potency or affinity are not part of this list.
# Molecular target: Protein Tat (Human immunodeficiency virus type 1 group M subtype B (isolate HXB2)) (UniProt P04608)
# Experiment: inhibitors of Tat binding to TAR RNA, dose response, counter-screen for Vif-APOBEC3G degradation inhibitor project, biochemical, fluorescence polarization, FAM-labeled TAR RNA (AID 1117361)
# Conditions: outcome: dose series up to 100 µM unless noted; series mostly up to 100 µM
row,SMILES,outcome
1,CCOc1ccccc1C(=S)NC1CCCCC1,inactive
2,CCOC(=O)C(NC(=O)NC1CCCCC1)(c1ccccc1)C(F)(F)F (stereo not given),inactive
3,COc1cc(CN2CCNC(=O)C2CC(=O)N(Cc2nccn2C)C(C)C)cc(OC)c1 (stereo not given),inactive
4,CCOCC(=O)Nc1nc2ccc(OC)cc2s1,inactive
5,CC(NC(=O)c1cccs1)C(c1cccs1)N1CCN(Cc2ccccc2)CC1 (stereo not given),inactive
6,COCCCN1C(=O)C(O)=C(C(C)=O)C1c1ccccn1 (stereo not given),inactive
7,CCOc1ccc(OCC)c(S(=O)(=O)NCc2ccc3c(c2)OCO3)c1,inactive
8,COC(=O)CC(NS(=O)(=O)c1cccs1)c1cccc2ccccc12 (stereo not given),inactive
9,Cc1ccc(SCCNC(=O)c2cccc([N+](=O)[O-])c2C)cc1,inactive
10,CCOC(=O)Cn1c(=O)oc2cc(S(=O)(=O)Nc3c(C)cc(C)cc3C)ccc21,inactive
11,CCOc1ccc(Br)cc1/C=N/O,inactive
12,O=C(CN1C(=O)c2ccccc2C1=O)NCC(=O)OCC(=O)c1cccc([N+](=O)[O-])c1,inactive
13,O=C1CN(C(=O)COC(=O)C23CC4CC(CC(O)(C4)C2)C3)c2ccccc2N1,inactive
14,COc1ccc(NC(=O)CCc2nc(-c3ccccc3F)no2)cc1,inactive
15,O=C(NCCCN1CCOCC1)c1ccc(Br)s1,inactive
16,CC1CCN(C(=O)CCc2nc3cc(S(=O)(=O)N(C)C)ccc3n2C)CC1,inactive
17,CCC(CC)NC(=O)Nc1ccc(F)cc1F,inactive
18,CCC(CC)c1nc2cc(OC)c(OC)cc2c(=O)o1,inactive
19,Oc1ccc(C2Nc3cccc4cccc(c34)N2)c(O)c1,inactive
20,CCOC(=O)C1CCCC12Nc1cccc3cccc(c13)N2 (stereo not given),inactive
21,CCCCc1nc2sc3c(=O)[nH]cnc3c2c2c1CCCC2,inactive
22,CC(C)(C)C(=O)OCc1nc(-c2ccc(O)c(O)c2)cs1,inactive
23,Cc1cccnc1Nc1nc(-c2ccc(O)c(O)c2)cs1,inactive
24,CCc1nnc(NC(=O)c2ccc(S(=O)(=O)N(CC(C)C)CC(C)C)cc2)o1,inactive

row,SMILES,outcome
1,CCCNC(=O)c1ccc(-c2nc3ccccc3s2)s1,inactive
2,Cc1nnc(SCCCn2c(N3CCN(c4ccccc4)CC3)nc3c2c(=O)[nH]c(=O)n3C)s1,inactive
3,NCCCSC1=NCCCN1,inactive
4,CCCCCOC(=O)C1=C(C)Nc2nnnn2C1c1ccccc1Cl (stereo not given),inactive
5,COc1ccccc1NC(=O)C1=C(C)Nc2nnnn2C1c1ccccn1 (stereo not given),inactive
6,COc1cccc(N2C(=O)C3ON(c4ccccc4)C(c4cccs4)C3C2=O)c1 (stereo not given),inactive
7,COc1ccc(N2CCN(CC(=O)c3c(C)n(C)c4ccc(OC)cc34)CC2)cc1,inactive
8,CN1CCN(CCCNC(=O)C2CC(=O)N(C3CCCCC3)C2)CC1 (stereo not given),inactive
9,C=CCn1c(C)cc(C(=O)COC(=O)C2CC(=O)N(Cc3ccccc3)C2)c1C (stereo not given),inactive
10,CC1C/C(=N/N2C(=O)CSC2=S)CC(C)(C)C1 (stereo not given),inactive
11,COCCNc1nc2c(c(=O)n(C)c(=O)n2C)n1Cc1cccc(C)c1,inactive
12,CCOc1cc(C(=O)Nc2cc(C)ccn2)cc(OCC)c1OCC,inactive
13,COc1ccc(S(=O)(=O)n2nc(OC(=O)c3ccc(C)cc3)cc2N)cc1,inactive
14,Nc1ccc(N=Nc2ccc(O)cc2)c(N)n1,inactive
15,COCCn1c(SCC(=O)N2CCC(C)CC2)nc2c([nH]c3ccccc32)c1=O,inactive
16,Cn1nc(C(F)(F)F)c2cc(C(=O)NC3CC3)sc21,inactive
17,O=[N+]([O-])c1ccc(CNc2ccc(F)cc2)s1,inactive
18,COc1cccc(CN2CCSCC2)c1,inactive
19,CCOc1ccc(N(CC(=O)Nc2cccc(OC)c2)S(=O)(=O)c2c(C)noc2C)cc1,inactive
20,CCN1CCN(S(=O)(=O)c2cccs2)CC1,inactive
21,O=[N+]([O-])c1ccc(O)c2ncccc12,inactive
22,O=c1c2ccccc2c(-c2ccccc2)nn1-c1cc(Cl)ccc1[N+](=O)[O-],inactive
23,Cc1ccccc1CS(=O)(=O)Cc1ccc(C(=O)N2CCOCC2)o1,inactive
24,O=C(COC(=O)Cc1cccc(C(F)(F)F)c1)NCC1CCCO1 (stereo not given),inactive

row,SMILES,outcome
1,COc1ccc(CC(=O)Nc2ccc(-c3csc(C)n3)cc2)cc1,inactive
2,O=C(O)/C=C/c1ccc(S(=O)(=O)N2CCN(CCN3C(=O)C4C5C=CC(C5)C4C3=O)CC2)cc1 (stereo not given),inactive
3,COc1ccc(-n2c(SCC(=O)NNC(=O)c3ccccc3C)nnc2-c2ccncc2)cc1,inactive
4,CC(C)(C)c1cc(N/C=C\c2nnnn2-c2ccc(Br)cc2)no1,inactive
5,CC(/C=C/c1ccco1)=N\NC(=O)c1cccnc1,inactive
6,CCCCn1cnc2c1c(=O)n(C)c(=O)n2C,inactive
7,O=C(Nc1ccc2c(c1)oc1ccccc12)c1cccnc1,inactive
8,COc1ccc(/C=N/NC(=O)Cn2cnc3c2c(=O)n(C)c(=O)n3C)c(OC)c1OC,inactive
9,O=C(c1cc(COc2ccc(F)cc2F)on1)N1CCN(C2CCCC2)C(=O)C1,inactive
10,CC(C)CCn1cnc2c([nH]c3cccc(Cl)c32)c1=O,inactive
11,CCCS(=O)(=O)N1CCC(C(=O)NCCCN(CC)c2cccc(C)c2)CC1,inactive
12,CCc1nnc(NC(=O)C(NS(=O)(=O)c2ccc3c(c2)OCCO3)C(C)C)s1 (stereo not given),inactive
13,Nc1nc(SCc2nc(-c3ccccc3)no2)[nH]c(=O)c1-c1ccccc1,inactive
14,Cc1ccc(-c2nnn(CC(=O)N(c3ccc(F)cc3)C(C(=O)NC3CCCC3)c3ccco3)n2)o1 (stereo not given),inactive
15,O=C(CC(=O)NN=Cc1ccc2c(c1)CCC2)NN=Cc1ccc2c(c1)CCC2,inactive
16,O=S(=O)(c1ccc(NC(=S)N/N=C/c2ccc(O)c(O)c2)cc1)N1CCOCC1,inactive
17,Cc1[nH]c2ccccc2c1C(=O)CN1CCC(C(N)=O)(N2CCCCC2)CC1,inactive
18,C[C@H](NC(=O)c1ccco1)C(=O)Nc1cccc([N+](=O)[O-])c1,inactive
19,CCNS(=O)(=O)c1ccc(NS(=O)(=O)c2cc(C)ccc2C)cc1,inactive
20,N/C(=N\OC(=O)COc1ccc2ccccc2c1)c1ccccn1,inactive
21,Cc1ccc(-c2nn3c(C)nnc3s2)cc1NC(=O)CSc1ccc(Cl)cc1,inactive
22,COc1ccc(C)cc1-n1c(SCC(=O)Nc2cc(C)on2)nc2sc(C)c(C)c2c1=O,inactive
